Among the data in PubChem BioAssay (EPA / NIEHS) are AC50 and outcome values, retold here.

Structures are written as SMILES. “And” between values parts separate entries of the source, which are not always exact repeats. Equal entries are not always repeated. Results filed as inconclusive are left out. Some compounds were tested as several samples or in several runs, with calls that do not always agree. The source made the active and inactive calls. The calls were made as follows: active = hit-call score of the fitted dose curve at least 0.9, where 1 is the maximum; inconclusive = response in the unintended direction; inactive = score below 0.9.

The target in test [1] is chimpanzee Androgen Receptor (AR), AR (gene 747460) (UniProt O97775). As to the kind of experiment: NVS_NR_cAR: NovaScreen (NVS) Nuclear Receptor Binding Assay for chimpanzee Androgen Receptor (AR) (AID 2283346).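 Also: radioligand displacement from AR measured by scintillation counting in a cell-free assay; a loss of bound radioligand signal versus DMSO counts as binding.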 In a few lines:
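Cell-free competition binding with insect-cell (Sf9/Sf21) extracted chimpanzee AR; scintillation signal from lysate at 72 h. Screened in duplicate at 25 uM, then concentration-response for actives; fitting relative to DMSO.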

The target of test [2] is Estrogen receptor (Homo sapiens) (UniProt P03372). Kind of test: NVS_NR_hER: NovaScreen (NVS) Nuclear Receptor Binding Assay for human Estrogen Receptor (ER) (AID 2283348). In a few lines:
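Cell-free MCF7-derived ER preparation, specific radioligand displaced by test compound, read by scintillation counting 18 h post-dosing. Duplicate single-point 25 uM screen, then concentration-response confirmation; DMSO baseline.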

Test [3] shares this target. Kind of test: OT_ER_ERaERa_1440: Odyssey Thera (OT) 24-hour HEK293T Protein-Complementation Assay for Estrogen Receptor-alpha/-alpha Homodimer (AID 2283349).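 Also: hits raise fluorescence above DMSO for agonists and antagonists alike.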 Put shortly: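 HEK293T, stable ERα LBD (aa 310-547) homodimer PCA; 24 h compound exposure; mean fluorescence intensity (nuclear for agonists, nuclear plus cytoplasmic for antagonists) vs vehicle; positive fitting direction, DMSO baseline.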

The target of test [4] is Bile acid receptor (Homo sapiens) (UniProt Q96RI1). As to the kind of experiment: NVS_NR_hFXR_Antagonist: NovaScreen (NVS) Nuclear Receptor Binding Assay for human Farnesoid X Receptor Antagonism (FXR) (AID 2283350). In a few lines: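 Antagonist-format time-resolved FRET binding assay with extracted human receptor protein, read 1 hour after compound addition. Compounds first screened at 25 uM in duplicate, then actives tested in concentration series, with loss of signal relative to DMSO.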
Chain of Bile acid receptor (Homo sapiens) (Q96RI1 whole entry, looked up): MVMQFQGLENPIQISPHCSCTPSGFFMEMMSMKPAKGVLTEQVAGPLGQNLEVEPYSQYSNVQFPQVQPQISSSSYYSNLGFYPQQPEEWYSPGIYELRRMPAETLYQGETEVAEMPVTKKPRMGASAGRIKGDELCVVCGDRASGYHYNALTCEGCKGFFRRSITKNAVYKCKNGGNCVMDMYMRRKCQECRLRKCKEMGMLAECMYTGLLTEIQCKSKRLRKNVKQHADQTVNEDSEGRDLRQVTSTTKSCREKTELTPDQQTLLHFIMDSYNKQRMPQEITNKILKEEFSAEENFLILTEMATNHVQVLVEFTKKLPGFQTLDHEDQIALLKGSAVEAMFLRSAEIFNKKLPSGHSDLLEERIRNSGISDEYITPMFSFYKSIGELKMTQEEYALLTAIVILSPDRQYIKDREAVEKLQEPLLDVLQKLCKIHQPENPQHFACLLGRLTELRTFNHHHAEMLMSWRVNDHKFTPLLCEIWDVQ

Test [5] deals with Estrogen receptor (Homo sapiens) (UniProt P03372). Kind of test: OT_ER_ERaERa_0480: Odyssey Thera (OT) 8-hour HEK293T Protein-Complementation Assay for Estrogen Receptor-alpha/-alpha Homodimer (AID 2283351).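 Also: rise in fluorescence from reassembled reporter fragments on ERα LBD homodimer in nucleus or whole cell.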 Put shortly:
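Measures ERα LBD (aa 310-547) homodimer complementation in stably transfected HEK293T at 8 h post-dose, with fluorescence intensity quantified on a laser scanning cytometer relative to DMSO controls.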

Test [6] concerns the target T1, Estrogen receptor (Homo sapiens) + Estrogen receptor beta (Homo sapiens) (UniProt P03372+Q92731). As to the kind of experiment: OT_ER_ERaERb_0480: Odyssey Thera (OT) 8-hour HEK293T Protein-Complementation Assay for Estrogen Receptor-alpha/-beta Heterodimer (AID 2283352). Put shortly:
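HEK293T cells expressing ER-alpha/ER-beta LBD fusions to complementary reporter fragments were dosed with compound for 8 hours. Heterodimer formation was read as increased nuclear (agonist) or nuclear plus cytoplasmic (antagonist) mean fluorescence intensity versus DMSO vehicle.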

Test [7] has as its target rat Mineralocorticoid Receptor (MR), Nr3c2 (gene 25672) (UniProt P22199). As to the kind of experiment: NVS_NR_rMR: NovaScreen (NVS) Nuclear Receptor Binding Assay for rat Mineralocorticoid Receptor (MR) (AID 2283355). In a few lines: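 Primary HTS ran in duplicate at a single 25 uM concentration, with concentration-series follow-up for actives. Receptor source: adrenalectomized rat brain supernatant, cell-free. Radioligand displacement read by scintillation at 24 h, relative to DMSO baseline.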

Test [8] deals with T1, Estrogen receptor (Homo sapiens) + Estrogen receptor beta (Homo sapiens). Kind of test: OT_ER_ERaERb_1440: Odyssey Thera (OT) 24-hour HEK293T Protein-Complementation Assay for Estrogen Receptor-alpha/-beta Homodimer (AID 2283356).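 Also: heteromer of ER alpha and ER beta binding domains; hits raise reporter fluorescence and both agonists and antagonists give an increase.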 In a few lines: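 HEK293T cells stably expressing a PCA pair of ERα LBD (aa 310-547) and ERβ LBD (aa 263-489) were dosed for 24 h. Fluorescence intensity increase versus DMSO vehicle was fitted as gain-of-signal.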

Test [9] has as its target Estrogen receptor beta (Homo sapiens) (UniProt Q92731). As to the kind of experiment: OT_ER_ERbERb_0480: Odyssey Thera (OT) 8-hour HEK293T Protein-Complementation Assay for Estrogen Receptor-beta/-beta Homodimer (AID 2283357).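 Also: active means signal gain over DMSO baseline.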 In a few lines: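 ER-beta LBD homodimer PCA stably expressed in HEK293T; 8 h compound exposure, then formaldehyde fixation and Draq5 staining. Gain in nuclear/cytoplasmic fluorescence intensity versus DMSO vehicle, read on laser scanning cytometer.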

For a further test, the target named is PGR (gene 5241) (UniProt P06401). As to the kind of experiment: NVS_NR_hPR: NovaScreen (NVS) Nuclear Receptor Binding Assay for human Progestron Receptor (PR) (AID 2283360).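 Also: active means loss of bound radioligand signal versus DMSO baseline.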 Put shortly:
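Cell-free radioligand binding using receptor protein extracted from T47D cells, read by scintillation counting 18 hours after dosing. Loss of signal relative to DMSO baseline indicates displacement; primary screen single concentration 25 uM in duplicate, actives followed in concentration series.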

For test [10], the target named is Nuclear receptor subfamily 1 group I member 2 (Homo sapiens) (UniProt O75469). Kind of test: NVS_NR_hPXR: NovaScreen (NVS) Nuclear Receptor Binding Assay for human Pregnane X Receptor (PXR) (AID 2283365).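 Also: a drop in FRET signal versus DMSO baseline means the compound binds.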 In a few lines: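 Cell-free binding assay with extracted human PXR protein, read by TR-FRET 2 h after dosing; loss of signal relative to DMSO baseline indicates binding. Primary screen at 25 uM in duplicate, actives retested in concentration series.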

For test [11], the target named is Androgen Receptor/SRC-1 Co-activator, AR (gene 367) (UniProt P10275). Kind of test: OT_AR_ARSRC1_0480: Odyssey Thera (OT) 8-hour HEK293T Protein-Complementation Assay for Androgen Receptor/SRC-1 Co-activator (AID 2283354).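 Also: hits raise the complementation signal above DMSO so AC50 marks enhancers.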 Put shortly:
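Reconstituted split-Venus YFP signal from AR–SRC-1 interaction, read by imaging 8 h post-dose in stable HEK293T lines. The 488 nm nucleus-to-cytoplasm ratio (≥400 cells/image) was fitted upward against DMSO.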

Test [12] addresses Glucocorticoid receptor (Homo sapiens) (UniProt P04150). As to the kind of experiment: NVS_NR_hGR: NovaScreen (NVS) Nuclear Receptor Binding Assay for human Glucocorticoid Receptor (GR) (AID 2283363).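 Also: activity is loss of specific radioligand binding signal relative to DMSO.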 Put shortly: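 Compounds first tested in duplicate at 25 uM, actives followed up in concentration series. Binding to extracted GR protein measured as competitive radioligand displacement, filter scintillation read 16 h post-dosing, normalised to DMSO.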

Test [13] concerns the target rat Androgen Receptor (AR), Ar (gene 24208) (UniProt P15207). Kind of test: NVS_NR_rAR: NovaScreen (NVS) Nuclear Receptor Binding Assay for rat Androgen Receptor (AR) (AID 2283366). In a few lines: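 Actives from a duplicate single-concentration (25 uM) primary run went on to concentration series. Displacement of radioligand was counted by filtration and scintillation, 18 h post-dose, using prostate extracts from testosterone-pretreated rats, with DMSO as baseline.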

Test [14] deals with Bile acid receptor (Homo sapiens) (UniProt Q96RI1). Kind of test: NVS_NR_hFXR_Agonist: NovaScreen (NVS) Nuclear Receptor Binding Assay for human Farnesoid X Receptor Agonism (FXR) (AID 2283347). Put shortly: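 Agonist-mode FXR assay read by time-resolved FRET 1 h after compound addition, using isolated human receptor protein without cells. Duplicate 25 uM single-point primary screen, concentration series for confirmed actives; DMSO as baseline.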

Test [15] addresses Retinoic acid receptor alpha (Homo sapiens) (UniProt P10276). Kind of test: NVS_NR_hRARa_Agonist: NovaScreen (NVS) Nuclear Receptor Binding Assay for human Retinoic Acid Alpha Receptor Agonism (RAR) (AID 2283361). In a few lines: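 Agonist-mode TR-FRET binding format using extracted protein, measured at 2 h post-dosing. Initial duplicate single-point screen at 25 uM preceded concentration series for actives; activity was normalized to DMSO baseline.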

In test [16] the target is human Thyroid Receptor Alpha (TRa), THRA (gene 7067) (UniProt P10827). As to the kind of experiment: NVS_NR_hTRa_Antagonist: NovaScreen (NVS) Nuclear Receptor Binding Assay for human Thyroid Receptor Alpha Antagonism (TRa) (AID 2283362). In a few lines:
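Cell-free binding assay on extracted receptor protein, read 1 h after chemical dosing by AlphaLISA chemiluminescence; loss of signal relative to DMSO baseline marks antagonism. Primary screen ran in duplicate at 25 uM, with concentration series for actives.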

Test [17] has as its target human Peroxisome Proliferator-activated Receptor alpha (PPARa), PPARA (gene 5465) (UniProt Q07869). Kind of test: NVS_NR_hPPARa: NovaScreen (NVS) Nuclear Receptor Binding Assay for human Peroxisome Proliferator-activated Receptor alpha (PPARa) (AID 2283359).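 Also: activity means loss of TR-FRET signal versus DMSO baseline.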 Put shortly:
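Loss of TR-FRET binding signal relative to DMSO was measured 1 h after chemical addition to extracted receptor protein. Chemicals were first tested in duplicate at 25 uM, and actives were followed up in concentration series.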

Chain of rat Androgen Receptor (AR), Ar (gene 24208) (P15207 whole entry, looked up): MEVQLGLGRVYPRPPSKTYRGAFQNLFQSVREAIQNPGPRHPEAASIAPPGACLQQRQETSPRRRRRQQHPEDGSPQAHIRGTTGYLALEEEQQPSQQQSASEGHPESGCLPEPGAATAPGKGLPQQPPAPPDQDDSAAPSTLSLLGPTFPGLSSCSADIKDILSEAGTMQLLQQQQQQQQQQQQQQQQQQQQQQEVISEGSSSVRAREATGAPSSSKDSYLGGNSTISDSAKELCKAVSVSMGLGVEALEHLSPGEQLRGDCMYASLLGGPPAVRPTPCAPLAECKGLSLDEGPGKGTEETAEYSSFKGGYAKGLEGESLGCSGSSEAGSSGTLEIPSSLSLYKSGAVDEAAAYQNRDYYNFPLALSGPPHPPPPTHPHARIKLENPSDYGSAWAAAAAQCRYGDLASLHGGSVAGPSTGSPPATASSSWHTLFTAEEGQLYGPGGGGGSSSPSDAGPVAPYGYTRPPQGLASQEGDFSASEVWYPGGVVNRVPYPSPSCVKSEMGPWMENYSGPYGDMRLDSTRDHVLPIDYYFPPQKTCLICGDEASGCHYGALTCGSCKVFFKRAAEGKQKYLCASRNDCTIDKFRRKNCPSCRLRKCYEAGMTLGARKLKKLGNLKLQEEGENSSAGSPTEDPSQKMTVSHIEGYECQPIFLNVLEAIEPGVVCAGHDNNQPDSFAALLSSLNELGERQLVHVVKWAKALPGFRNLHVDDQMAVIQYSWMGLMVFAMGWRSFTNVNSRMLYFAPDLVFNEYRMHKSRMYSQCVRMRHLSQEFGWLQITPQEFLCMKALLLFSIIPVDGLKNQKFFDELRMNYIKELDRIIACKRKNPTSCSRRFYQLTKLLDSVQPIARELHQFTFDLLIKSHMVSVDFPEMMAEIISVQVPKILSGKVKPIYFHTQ
Chain of chimpanzee Androgen Receptor (AR), AR (gene 747460) (O97775 whole entry, looked up): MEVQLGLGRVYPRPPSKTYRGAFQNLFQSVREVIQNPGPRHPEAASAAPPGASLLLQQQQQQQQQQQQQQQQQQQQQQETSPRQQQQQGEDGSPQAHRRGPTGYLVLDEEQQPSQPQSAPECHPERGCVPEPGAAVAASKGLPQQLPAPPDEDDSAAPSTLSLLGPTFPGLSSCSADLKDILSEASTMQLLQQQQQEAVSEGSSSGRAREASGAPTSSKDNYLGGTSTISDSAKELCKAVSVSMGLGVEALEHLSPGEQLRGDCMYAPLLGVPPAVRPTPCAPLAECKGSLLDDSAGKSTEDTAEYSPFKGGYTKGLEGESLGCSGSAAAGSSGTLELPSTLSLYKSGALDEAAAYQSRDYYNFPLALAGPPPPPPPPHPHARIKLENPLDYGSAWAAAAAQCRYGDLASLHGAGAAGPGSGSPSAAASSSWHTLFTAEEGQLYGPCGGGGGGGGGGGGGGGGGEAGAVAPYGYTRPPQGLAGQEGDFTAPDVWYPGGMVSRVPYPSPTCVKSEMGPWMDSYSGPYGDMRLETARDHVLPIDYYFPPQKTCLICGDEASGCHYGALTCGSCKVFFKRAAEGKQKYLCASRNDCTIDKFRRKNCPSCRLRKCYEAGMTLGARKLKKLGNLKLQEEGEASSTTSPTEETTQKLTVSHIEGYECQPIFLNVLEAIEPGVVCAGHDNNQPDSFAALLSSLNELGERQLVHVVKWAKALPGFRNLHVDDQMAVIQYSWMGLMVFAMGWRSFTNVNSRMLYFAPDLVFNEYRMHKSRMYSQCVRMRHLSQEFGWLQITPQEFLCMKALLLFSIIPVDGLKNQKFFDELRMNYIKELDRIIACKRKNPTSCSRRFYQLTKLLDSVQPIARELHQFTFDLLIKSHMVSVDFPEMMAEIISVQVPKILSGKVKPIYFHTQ
Chain of Androgen Receptor/SRC-1 Co-activator, AR (gene 367) (P10275 whole entry, looked up): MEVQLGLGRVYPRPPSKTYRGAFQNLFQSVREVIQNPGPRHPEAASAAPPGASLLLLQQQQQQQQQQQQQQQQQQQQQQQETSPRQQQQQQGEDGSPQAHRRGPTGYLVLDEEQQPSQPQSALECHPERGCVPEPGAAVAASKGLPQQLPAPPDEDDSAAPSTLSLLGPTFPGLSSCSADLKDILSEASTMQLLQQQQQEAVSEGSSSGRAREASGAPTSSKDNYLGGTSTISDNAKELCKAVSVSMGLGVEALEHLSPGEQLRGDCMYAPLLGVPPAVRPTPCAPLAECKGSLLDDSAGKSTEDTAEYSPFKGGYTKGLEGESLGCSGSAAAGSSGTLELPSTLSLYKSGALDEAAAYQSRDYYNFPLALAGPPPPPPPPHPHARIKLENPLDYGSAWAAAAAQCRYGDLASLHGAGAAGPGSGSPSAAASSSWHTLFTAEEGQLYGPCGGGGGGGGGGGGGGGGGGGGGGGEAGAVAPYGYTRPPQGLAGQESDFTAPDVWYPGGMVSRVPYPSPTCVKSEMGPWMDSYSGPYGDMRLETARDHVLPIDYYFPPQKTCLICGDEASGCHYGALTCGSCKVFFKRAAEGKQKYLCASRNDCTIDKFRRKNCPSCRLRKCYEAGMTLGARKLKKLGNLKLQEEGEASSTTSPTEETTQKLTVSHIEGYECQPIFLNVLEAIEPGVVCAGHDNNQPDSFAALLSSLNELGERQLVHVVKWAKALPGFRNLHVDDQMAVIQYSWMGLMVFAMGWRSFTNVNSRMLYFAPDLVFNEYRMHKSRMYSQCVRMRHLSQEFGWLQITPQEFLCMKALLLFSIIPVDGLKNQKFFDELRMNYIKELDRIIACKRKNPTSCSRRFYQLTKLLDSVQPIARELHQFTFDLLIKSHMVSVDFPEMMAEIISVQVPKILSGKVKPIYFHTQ
Chain of human Thyroid Receptor Alpha (TRa), THRA (gene 7067) (P10827 whole entry, looked up): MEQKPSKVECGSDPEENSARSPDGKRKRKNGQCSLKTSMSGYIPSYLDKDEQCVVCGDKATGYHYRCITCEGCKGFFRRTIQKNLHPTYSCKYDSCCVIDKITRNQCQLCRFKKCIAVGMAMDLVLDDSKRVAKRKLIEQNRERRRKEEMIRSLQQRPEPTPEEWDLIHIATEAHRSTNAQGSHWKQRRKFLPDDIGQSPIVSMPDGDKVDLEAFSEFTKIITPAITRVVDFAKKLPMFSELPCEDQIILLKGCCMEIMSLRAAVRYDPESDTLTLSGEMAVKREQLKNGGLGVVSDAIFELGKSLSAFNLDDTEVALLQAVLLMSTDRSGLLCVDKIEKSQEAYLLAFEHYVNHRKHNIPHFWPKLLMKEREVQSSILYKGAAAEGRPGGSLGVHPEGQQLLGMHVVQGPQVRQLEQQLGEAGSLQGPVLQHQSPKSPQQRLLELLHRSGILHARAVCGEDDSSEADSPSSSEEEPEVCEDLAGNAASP
Chain of human Peroxisome Proliferator-activated Receptor alpha (PPARa), PPARA (gene 5465) (Q07869 whole entry, looked up): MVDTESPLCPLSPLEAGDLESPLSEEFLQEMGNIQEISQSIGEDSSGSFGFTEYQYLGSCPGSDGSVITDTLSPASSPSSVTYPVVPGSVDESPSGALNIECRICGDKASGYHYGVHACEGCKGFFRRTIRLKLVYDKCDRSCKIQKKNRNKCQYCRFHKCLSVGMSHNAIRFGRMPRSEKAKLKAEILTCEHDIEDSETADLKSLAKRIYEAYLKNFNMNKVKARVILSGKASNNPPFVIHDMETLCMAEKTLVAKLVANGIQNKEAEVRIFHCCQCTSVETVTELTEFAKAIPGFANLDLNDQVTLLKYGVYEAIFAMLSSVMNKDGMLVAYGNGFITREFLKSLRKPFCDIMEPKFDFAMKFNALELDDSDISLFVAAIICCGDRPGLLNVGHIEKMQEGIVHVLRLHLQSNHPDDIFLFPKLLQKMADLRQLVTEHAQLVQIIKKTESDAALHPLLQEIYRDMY
Chain of Estrogen receptor (Homo sapiens) (P03372 whole entry, looked up, the tested form may be a part): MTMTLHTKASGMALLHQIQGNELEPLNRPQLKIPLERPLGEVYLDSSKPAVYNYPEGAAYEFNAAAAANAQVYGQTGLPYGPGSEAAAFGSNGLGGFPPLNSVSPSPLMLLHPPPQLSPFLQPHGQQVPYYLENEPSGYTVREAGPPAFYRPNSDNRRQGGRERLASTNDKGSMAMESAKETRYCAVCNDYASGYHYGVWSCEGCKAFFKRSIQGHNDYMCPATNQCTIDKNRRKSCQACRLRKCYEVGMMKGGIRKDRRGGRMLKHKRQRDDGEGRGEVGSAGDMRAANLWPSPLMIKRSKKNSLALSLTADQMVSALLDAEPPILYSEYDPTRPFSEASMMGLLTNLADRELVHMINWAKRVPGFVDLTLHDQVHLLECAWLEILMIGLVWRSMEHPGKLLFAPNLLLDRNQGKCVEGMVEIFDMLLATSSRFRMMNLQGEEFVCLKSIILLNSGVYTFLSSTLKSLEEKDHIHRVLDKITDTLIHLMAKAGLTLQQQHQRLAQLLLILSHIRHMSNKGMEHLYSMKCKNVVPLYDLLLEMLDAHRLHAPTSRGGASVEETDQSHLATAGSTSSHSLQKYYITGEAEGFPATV

As usually defined, the AC50 is the concentration giving half of the maximal activity seen. As for `C[C@]12CCC(=O)C=C1CC[C@@H]1[C@@H]2CC[C@]2(C)C(=O)CC[C@@H]12`, the AC50 in [1] was 182 nM (active); in test [2], 38.5 µM (active); in test [4], 1.35 µM (active); in test [7], 0.0845 µM (active); with PGR (gene 5241), 8.27 µM (active). Moreover, the outcome in [2], in test [3], in test [5], in test [6], in test [8] and in test [9] was inactive. The compound was called inactive in test [10].

As for `CCC(=O)O[C@H]1CC[C@H]2[C@@H]3CCC4=CC(=O)CC[C@]4(C)[C@H]3CC[C@]12C`, the AC50 in [1] was 801 nM (active); in test [2] it was 14 µM (active); in test [3], 11.6 µM (active); in test [11], 29.9 nM (active) [middle of 6 runs]; in test [7] it was 0.517 µM (active); in test [8], 14.9 µM (active) and 12.4 µM (active) and 14.7 µM (active). In addition, the AC50 in test [9] was 12.2 µM (active) and 4.06 µM (active) and 12.3 µM (active); with PGR (gene 5241) it was 1.04 µM (active); in [12], 2.45 µM (active) and 896 nM (active) and 841 nM (active); in [13], 1.53 µM (active) [middle of 4 runs]. The outcome in test [1], in test [2], in test [3], in [5], in test [6] and in test [8] was inactive. Also, the compound was called inactive in test [9] and in test [10].

Consider `C[C@]12CCC(=O)C=C1CC[C@@H]1[C@@H]2CC[C@@]2(C)[C@H]1CC[C@]2(C)O`, for which the AC50 in [1] was 2.09 nM (active) and 6.55 nM (active); in test [2], 6.34 µM (active) and 6.28 µM (active) and 6.19 µM (active); in [7] it was 0.0685 µM (active); in the test with PGR (gene 5241), 0.175 µM (active); in test [12] it was 401 nM (active) and 201 nM (active) and 306 nM (active); in test [10], 9 µM (active) and 8.26 µM (active). The result in test [14], in [3], in test [5] and in test [10] was inactive.

Turning to `CCCCCCCCCc1ccc(O)cc1`, the result in test [2], in test [15] and in test [16] was inactive. Besides, the concentration at half-maximal activity (AC50) was 54.3 µM (active) and 28.9 µM (active) and 39.6 µM (active) in [3]; 55.2 µM (active) and 30 µM (active) and 24 µM (active) in test [5]; 17.6 µM (active) and 14.6 µM (active) and 19.5 µM (active) in test [6]; 36.2 µM (active) and 36 µM (active) and 48.1 µM (active) in [8]; 12.7 µM (active) and 12.4 µM (active) in test [9].

With `Oc1ccc(C(c2ccc(O)cc2)(C(F)(F)F)C(F)(F)F)cc1`, the outcome in test [1] and in [10] was inactive. Further, the AC50 was 16.9 µM (active) in test [7]; 19.2 µM (active) and 20.7 µM (active) and 19.7 µM (active) in [17]; 1.32 µM (active) with PGR (gene 5241); 726 nM (active) [middle of 4 runs] in [12].

In the case of `Cc1cc(O)ccc1Cl`, the AC50 is 16.1 µM (active) in [2], 50 µM (active) in [6], 43.7 µM (active) in test [8] and 47 µM (active) in test [9]. Moreover, the outcome in test [3] and in test [5] was inactive.
